Data reported in PubChem BioAssay AID686965 (The Scripps Research Institute Molecular Screening Center, 2013).
A number with no mark means an inactive call. No rule for the calls is given here.

Experiment: GFP fluorescence inhibitors and quenchers, late-stage follow-up, artefact control for Rin1-Abl interaction inhibitor project, biochemical, dose response, round 2 (AID 686965)
Conditions: GFP fluorescence quenching/inhibition counterscreen

| Structure (SMILES) | IC50 [µM] |
| --- | --- |
| Cn1ccc(OCc2ccccc2)cc1=O | > 67.5 |
| Nc1cc(OCc2ccccc2)ccn1 | > 67.5 |
| COc1cc(OCc2ccccc2)ccn1 | > 67.5 |
| O=c1cc(OCc2ccccc2)cc[nH]1 | > 67.5 |
| Cn1ccc(OCc2ccc(F)cc2)cc1=O | > 67.5 |
| COc1ccc(COc2ccn(C)c(=O)c2)cc1 | > 67.5 |
| COc1ccc(COc2ccnc(OC)c2)cc1 | > 67.5 |
| COc1cc(OCc2ccc(F)cc2)ccn1 | > 67.5 |
| O=c1cc(OCc2ccc(F)cc2)cc[nH]1 | > 67.5 |
| COc1ccc(COc2cc[nH]c(=O)c2)cc1 | > 67.5 |
